In all, about 9,900 sequences were measured (“r (bound/input frequency ratio)”: median about 0.7, highest 2% from about 6.5 on). This is one part of a sample in which the highest values are shown more often than they occur.
B1: ENSMUSG00000029636.77|Wasf3 (ssRNA)
RNA: GGGAGUUCUACAGUCCGACGAUCGCUUCGAUAUCCGCAUGCUAAAGAUCACUGGCUGUGUGUCUCAGUGAUGUCUUCCAACCAGUGGGUGAUACGUUUUCCUGUUUCUUCCCUUUGCAAAUUGAAUUCCAGGUAGAUAUGGUUGUAGAGGGGAAAGUUUAACAAAUCAGAAUGAAAUGUUUGUCUGUUUGCACACUGGGCCUGGUGGCCUCCAAGGAAAUGUGUACGAUCGUUUGCUUUCUCUAUCUUGGCGCUUGCAACCGAGAGCGGCCAUUUUUAUGAGGGGAGCCCUGUGGGUACUCAUCUCUUGCGGUCGCACUAGUGUGGAAUUCUCGGGUGUCAAGG
B2: ENSMUSG00000090935.714|Synj2bp (ssRNA)
RNA: GGGAGUUCUACAGUCCGACGAUCGCUUCGAUAUCCGCAUGCUAAGAGCUCUGCUCUCUGAGCAUCUGCCCCAGAUACAGAGGCAGAGUAUGAAGUGGAACAUUGUUUUAUUCCUAGGUGCUCAGGACAGACUGAUCAACCUCCAGUAACAUAUGUGGUUAGUAAGUGCUUCAGCUUGUGUAGCCAUUAAUAACCAAGUCAUAGGAUUGUGAAUCUAAAAUACUCCUGGGUAAAAUUUGUAUUAGAAUGGAAAAAAAAAUGAGGGUCAGAAAGGUGAGCUAACUUCAAGUUAGAUACUCCCCUCCUCUUGCGGUCGCACUAGUGUGGAAUUCUCGGGUGUCAAGG
B3: ENSMUSG00000061578.632|Ksr2|56:60;95:99 (ssRNA)
RNA: GGGAGUUCUACAGUCCGACGAUCGCUUCGAUAUCCGCAUGCUAUAGAGGGGACGGACAGCUCCCUGACCCUGGAUGGCCAGGAAUGGUGCUAGCUAGGCACACAGCCAAGCCCUUGAGGCUACUGUGAGUUAUGAGAACACACCAACCCUCAGCCCACAGACUGCAUAUGCCCCAGGACAGCUGUGAAGGUGACCCAAUACAAAAUCGUAAACUAACUUAAAACCAUUAAGGGUUUUUGUUUUGUUGUUGUUUGCUGGCUUUUUGUUUUUUGGGUUGGUUUUCUUUUUCUUUCUUUCUUUUUUCUCUUGCGGUCGCACUAGUGUGGAAUUCUCGGGUGUCAAGG
B4: ENSMUSG00000029636.430|Wasf3 (ssRNA)
RNA: GGGAGUUCUACAGUCCGACGAUCGCUUCGAUAUCCGCAUGCUAGUGGAUACAUGGAUGAGUGGAUGGGUGGAUUGGUGGGUGAGUGGAUAGGUGAAUGGAUGAUAGGUGGUGGAUGGUUGAGUGGGUGGAUUCAUGAUGGAUGGAUGGAUGGAUGGAUGGAUGGAUGGAUGGAUGAGUGGAUGGAUAAUAGGUUGAUGGGUGGAUAGGUAGAUGAGUGAAUAGAUAGAUAUAGAUCAGUGGGAGGAUUGGAAAGUAGGUGAAUGAAUGGAUGGCAGAUAGAUGGAUCAAUUACAGAUGGAUGGCUCUUGCGGUCGCACUAGUGUGGAAUUCUCGGGUGUCAAGG
B5: ENSMUSG00000029636.428|Wasf3 (ssRNA)
RNA: GGGAGUUCUACAGUCCGACGAUCGCUUCGAUAUCCGCAUGCUAGUGGAUGGGUGGGUGGAUACAUGGAUGAGUGGAUGGGUGGAUUGGUGGGUGAGUGGAUAGGUGAAUGGAUGAUAGGUGGUGGAUGGUUGAGUGGGUGGAUUCAUGAUGGAUGGAUGGAUGGAUGGAUGGAUGGAUGGAUGGAUGAGUGGAUGGAUAAUAGGUUGAUGGGUGGAUAGGUAGAUGAGUGAAUAGAUAGAUAUAGAUCAGUGGGAGGAUUGGAAAGUAGGUGAAUGAAUGGAUGGCAGAUAGAUGGAUCAAUUCUCUUGCGGUCGCACUAGUGUGGAAUUCUCGGGUGUCAAGG
B6: ENSMUSG00000029636.427|Wasf3 (ssRNA)
RNA: GGGAGUUCUACAGUCCGACGAUCGCUUCGAUAUCCGCAUGCUAAGCUAGGUGGAUGGGUGGGUGGAUACAUGGAUGAGUGGAUGGGUGGAUUGGUGGGUGAGUGGAUAGGUGAAUGGAUGAUAGGUGGUGGAUGGUUGAGUGGGUGGAUUCAUGAUGGAUGGAUGGAUGGAUGGAUGGAUGGAUGGAUGGAUGAGUGGAUGGAUAAUAGGUUGAUGGGUGGAUAGGUAGAUGAGUGAAUAGAUAGAUAUAGAUCAGUGGGAGGAUUGGAAAGUAGGUGAAUGAAUGGAUGGCAGAUAGAUGGACUCUUGCGGUCGCACUAGUGUGGAAUUCUCGGGUGUCAAGG
B7: ENSMUSG00000042529.153|Kcnj12 (ssRNA)
RNA: GGGAGUUCUACAGUCCGACGAUCGCUUCGAUAUCCGCAUGCUAAUAGGAAACACCAGAGUGGGUGCUUCUUAGAAAAGGACACUCAGGAAAUUAGUAUGGGGUCUGGGUCCCACAUCCCCAGGAAGUGGGUCAGCCCCACGUCCCCCGCUGGACUCACAGCUUGAGUUGUGCCUUAGAGACUCUGGUUGUCUGGCUUCCGUCAUUUCUGGUUUUCUCAGACUUGUUUAAUCUUUCCCUACUGCCCUAAGUCCACUCAUGAAGCUCCCCAGGCCCUUCUGAGAUUGCAGAGGCUGCUUGCUCAUCUCUUGCGGUCGCACUAGUGUGGAAUUCUCGGGUGUCAAGG
B8: ENSMUSG00000058297.7|Spock2 (ssRNA)
RNA: GGGAGUUCUACAGUCCGACGAUCGCUUCGAUAUCCGCAUGCUAGGAGGAGGCCGAGGAGGAGGAGGGUGAGGCGGGUGAGGCAGAUGAUGGAGGCUACAUCUGGUAGAUAGCCCUCGACGGCCUCGGCAGGCCAGGGUGCCGACGGCCAGAAAGACAGGCCAGAAGAGACCUGGACAACAGCAGGCAACUUAGCAAAUGGAUCCGGAAGUCAGUGCGGAGGACCCUGGCUCCAGUGGGGGAGGACUGGGGAGUGUGGCUUGUGUGUAUGUGUGAUAUGAGAUGUGUGUGUAUGAUGUGAGAUGCUCUUGCGGUCGCACUAGUGUGGAAUUCUCGGGUGUCAAGG
B9: ENSMUSG00000058297.8|Spock2 (ssRNA)
RNA: GGGAGUUCUACAGUCCGACGAUCGCUUCGAUAUCCGCAUGCUAGGCCGAGGAGGAGGAGGGUGAGGCGGGUGAGGCAGAUGAUGGAGGCUACAUCUGGUAGAUAGCCCUCGACGGCCUCGGCAGGCCAGGGUGCCGACGGCCAGAAAGACAGGCCAGAAGAGACCUGGACAACAGCAGGCAACUUAGCAAAUGGAUCCGGAAGUCAGUGCGGAGGACCCUGGCUCCAGUGGGGGAGGACUGGGGAGUGUGGCUUGUGUGUAUGUGUGAUAUGAGAUGUGUGUGUAUGAUGUGAGAUGUGAGUGCUCUUGCGGUCGCACUAGUGUGGAAUUCUCGGGUGUCAAGG
B10: ENSMUSG00000058297.4|Spock2 (ssRNA)
RNA: GGGAGUUCUACAGUCCGACGAUCGCUUCGAUAUCCGCAUGCUAGGAGACAGAAGAGGCAGGGGAGGAGGCCGAGGAGGAGGAGGGUGAGGCGGGUGAGGCAGAUGAUGGAGGCUACAUCUGGUAGAUAGCCCUCGACGGCCUCGGCAGGCCAGGGUGCCGACGGCCAGAAAGACAGGCCAGAAGAGACCUGGACAACAGCAGGCAACUUAGCAAAUGGAUCCGGAAGUCAGUGCGGAGGACCCUGGCUCCAGUGGGGGAGGACUGGGGAGUGUGGCUUGUGUGUAUGUGUGAUAUGAGAUGUGCUCUUGCGGUCGCACUAGUGUGGAAUUCUCGGGUGUCAAGG
B11: ENSMUSG00000058297.9|Spock2 (ssRNA)
RNA: GGGAGUUCUACAGUCCGACGAUCGCUUCGAUAUCCGCAUGCUAGGAGGAGGAGGGUGAGGCGGGUGAGGCAGAUGAUGGAGGCUACAUCUGGUAGAUAGCCCUCGACGGCCUCGGCAGGCCAGGGUGCCGACGGCCAGAAAGACAGGCCAGAAGAGACCUGGACAACAGCAGGCAACUUAGCAAAUGGAUCCGGAAGUCAGUGCGGAGGACCCUGGCUCCAGUGGGGGAGGACUGGGGAGUGUGGCUUGUGUGUAUGUGUGAUAUGAGAUGUGUGUGUAUGAUGUGAGAUGUGAGUGUGUGAUCUCUUGCGGUCGCACUAGUGUGGAAUUCUCGGGUGUCAAGG
B12: ENSMUSG00000058297.1|Spock2 (ssRNA)
RNA: GGGAGUUCUACAGUCCGACGAUCGCUUCGAUAUCCGCAUGCUAGGAGGAUGAGGAAGAAAAGGAGACAGAAGAGGCAGGGGAGGAGGCCGAGGAGGAGGAGGGUGAGGCGGGUGAGGCAGAUGAUGGAGGCUACAUCUGGUAGAUAGCCCUCGACGGCCUCGGCAGGCCAGGGUGCCGACGGCCAGAAAGACAGGCCAGAAGAGACCUGGACAACAGCAGGCAACUUAGCAAAUGGAUCCGGAAGUCAGUGCGGAGGACCCUGGCUCCAGUGGGGGAGGACUGGGGAGUGUGGCUUGUGUGUACUCUUGCGGUCGCACUAGUGUGGAAUUCUCGGGUGUCAAGG
B13: ENSMUSG00000058297.10|Spock2 (ssRNA)
RNA: GGGAGUUCUACAGUCCGACGAUCGCUUCGAUAUCCGCAUGCUAGGAGGGUGAGGCGGGUGAGGCAGAUGAUGGAGGCUACAUCUGGUAGAUAGCCCUCGACGGCCUCGGCAGGCCAGGGUGCCGACGGCCAGAAAGACAGGCCAGAAGAGACCUGGACAACAGCAGGCAACUUAGCAAAUGGAUCCGGAAGUCAGUGCGGAGGACCCUGGCUCCAGUGGGGGAGGACUGGGGAGUGUGGCUUGUGUGUAUGUGUGAUAUGAGAUGUGUGUGUAUGAUGUGAGAUGUGAGUGUGUGAUGUGAGACUCUUGCGGUCGCACUAGUGUGGAAUUCUCGGGUGUCAAGG
B14: ENSMUSG00000058297.6|Spock2 (ssRNA)
RNA: GGGAGUUCUACAGUCCGACGAUCGCUUCGAUAUCCGCAUGCUAGGCAGGGGAGGAGGCCGAGGAGGAGGAGGGUGAGGCGGGUGAGGCAGAUGAUGGAGGCUACAUCUGGUAGAUAGCCCUCGACGGCCUCGGCAGGCCAGGGUGCCGACGGCCAGAAAGACAGGCCAGAAGAGACCUGGACAACAGCAGGCAACUUAGCAAAUGGAUCCGGAAGUCAGUGCGGAGGACCCUGGCUCCAGUGGGGGAGGACUGGGGAGUGUGGCUUGUGUGUAUGUGUGAUAUGAGAUGUGUGUGUAUGAUGUCUCUUGCGGUCGCACUAGUGUGGAAUUCUCGGGUGUCAAGG
B15: ENSMUSG00000058297.8|Spock2|203:207;211:224;233:244 (ssRNA)
RNA: GGGAGUUCUACAGUCCGACGAUCGCUUCGAUAUCCGCAUGCUAGGCCGAGGAGGAGGAGGGUGAGGCGGGUGAGGCAGAUGAUGGAGGCUACAUCUGGUAGAUAGCCCUCGACGGCCUCGGCAGGCCAGGGUGCCGACGGCCAGAAAGACAGGCCAGAAGAGACCUGGACAACAGCAGGCAACUUAGCAAAUGGAUCCGGAAGUCAGUGCGGAGGACCCUGGCUCCAGUGGGGGAGGACUGGGGACACACGCUACACACAUACACACAUAUGAGAACACACACAUACAUGUGAGAUGUGAGUGCUCUUGCGGUCGCACUAGUGUGGAAUUCUCGGGUGUCAAGG
B16: ENSMUSG00000058297.9|Spock2|197:201;205:218;227:238;252:258 (ssRNA)
RNA: GGGAGUUCUACAGUCCGACGAUCGCUUCGAUAUCCGCAUGCUAGGAGGAGGAGGGUGAGGCGGGUGAGGCAGAUGAUGGAGGCUACAUCUGGUAGAUAGCCCUCGACGGCCUCGGCAGGCCAGGGUGCCGACGGCCAGAAAGACAGGCCAGAAGAGACCUGGACAACAGCAGGCAACUUAGCAAAUGGAUCCGGAAGUCAGUGCGGAGGACCCUGGCUCCAGUGGGGGAGGACUGGGGACACACGCUACACACAUACACACAUAUGAGAACACACACAUACAUGUGAGAUGUGACACACACAUCUCUUGCGGUCGCACUAGUGUGGAAUUCUCGGGUGUCAAGG

What follows are binders tested against TDP-43 (Homo sapiens, UniProt Q13148 1-414) (assay: RNA Bind-n-Seq with designed 260-mer pool; 25 mM Tris-HCl, 150 mM KCl, 3 mM MgCl2, BSA (printed 500 mg/mL), 20 units/mL SUPERase IN; pH not stated; 500 nM RNA pool, 1 h, 4 C; TDP-43 5, 50, 500 nM; high values mean tight binding). Details: protein: recombinant; tags: SBP (GST cleaved off with PreScission; pGEX-GST-SBP).
Procedure, shortened: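 Recombinant SBP-tagged TDP-43 at 5, 50 or 500 nM was captured on streptavidin beads, then incubated 1 h at 4 °C with 500 nM of an in vitro-transcribed 260-nt 3′ UTR oligo pool in 25 mM Tris-HCl, 150 mM KCl, 3 mM MgCl2, BSA and SUPERase IN. Bound RNA was washed, eluted with biotin, reverse transcribed, PCR-amplified and sequenced. Binding is R, each oligo's mapped-read-normalized abundance in the bound sample divided by its abundance in input. Duplicates used two independent protein batches.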

Sequence of TDP-43 (Q13148 whole entry): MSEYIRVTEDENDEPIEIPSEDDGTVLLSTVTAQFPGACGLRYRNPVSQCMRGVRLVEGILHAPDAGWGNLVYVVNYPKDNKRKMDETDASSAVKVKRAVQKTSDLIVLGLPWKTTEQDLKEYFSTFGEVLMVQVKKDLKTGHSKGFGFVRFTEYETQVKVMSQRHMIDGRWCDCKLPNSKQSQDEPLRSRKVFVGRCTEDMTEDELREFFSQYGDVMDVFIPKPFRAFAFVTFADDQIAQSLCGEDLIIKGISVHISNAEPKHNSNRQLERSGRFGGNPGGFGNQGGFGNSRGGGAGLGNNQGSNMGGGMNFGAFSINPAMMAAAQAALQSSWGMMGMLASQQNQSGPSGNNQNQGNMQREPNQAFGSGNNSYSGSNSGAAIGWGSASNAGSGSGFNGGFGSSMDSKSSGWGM

Binder | binding signal
B1 | 4.99 R (bound/input frequency ratio)
B2 | 1.22 R (bound/input frequency ratio)
B3 | 0.54 R (bound/input frequency ratio)
B4 | 4.31 R (bound/input frequency ratio)
B5 | 8.28 R (bound/input frequency ratio)
B6 | 4.15 R (bound/input frequency ratio)
B7 | 0.587 R (bound/input frequency ratio)
B8 | 5.88 R (bound/input frequency ratio)
B9 | 6.51 R (bound/input frequency ratio)
B10 | 6.81 R (bound/input frequency ratio)
B11 | 5.99 R (bound/input frequency ratio)
B12 | 3.54 R (bound/input frequency ratio)
B13 | 6.91 R (bound/input frequency ratio)
B14 | 4.92 R (bound/input frequency ratio)
B15 | 2.32 R (bound/input frequency ratio)
B16 | 2.81 R (bound/input frequency ratio)

Source: PMC12864922, “TDP-43 directly inhibits mRNA accumulation in neurites through modulation of mRNA stability”
